Test results as given in PubChem BioAssay (NCI).
About 83,000 compounds went through this panel and 20% of them were active in at least one assay; those are over-represented in the sample as a whole.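 Interpretation: 100, growth as untreated; towards 0, rising growth inhibition; 0, no net growth; 0 to -100, cell death. Compounds scoring below 10 were considered active.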 Activity calls are given as the source filed them.

How the values were obtained:
Test in all cases: NCI-60 one-dose screen, 48 h (100 = growth as untreated, 0 = no growth, -100 = all killed)
Conditions in all cases: 10 µM unless noted
SK-MEL-2 melanoma = test system: SK-MEL-2 melanoma
EKVX NSCLC = test system: EKVX NSCLC
SN12C renal = test system: SN12C renal
UO-31 renal = test system: UO-31 renal
TK-10 renal = test system: TK-10 renal
ACHN renal = test system: ACHN renal
CAKI-1 renal = test system: CAKI-1 renal
A498 renal = test system: A498 renal
CCRF-CEM leukemia = test system: CCRF-CEM leukemia
MOLT-4 leukemia = test system: MOLT-4 leukemia

Measured: growth

CSC(SC)=C(C#N)c1nc2ccccc2s1
inactive: SK-MEL-2 melanoma 40% | EKVX NSCLC 74.2% | SN12C renal 34.9% | UO-31 renal 51.8% | TK-10 renal 112% | ACHN renal 62.4% | CAKI-1 renal 55.8% | A498 renal 49.9% | CCRF-CEM leukemia 24.7% | MOLT-4 leukemia 63.6%

CCN1CCN(c2cc(C)nc(N(CCNc3ccnc4cc(Cl)ccc34)Cc3ccc4c(c3)OCO4)n2)CC1
active: SK-MEL-2 melanoma -82.8% | UO-31 renal -30.6% | TK-10 renal -48% | ACHN renal 0.724% | A498 renal -1.76% | CCRF-CEM leukemia -18.5% | MOLT-4 leukemia -34.1%
inactive: EKVX NSCLC 22.2% | SN12C renal 74.4% | CAKI-1 renal 53.6%

c1nc2ccc(-c3cc4ccc5[nH]ncc5c4c4c3CCCC4)cc2[nH]1
inactive: SK-MEL-2 melanoma 43% | EKVX NSCLC 93% | SN12C renal 76.4% | UO-31 renal 92.9% | TK-10 renal 61.7% | ACHN renal 52.2% | CAKI-1 renal 54% | A498 renal 49.9% | CCRF-CEM leukemia 31% | MOLT-4 leukemia 33.8%

Cc1ccc(C)c2c(C)c(C(=O)Nc3cccc(-n4cccn4)c3)oc12
inactive: SK-MEL-2 melanoma 66.3% [50 µM] | EKVX NSCLC 53.8% [50 µM] | SN12C renal 70% [50 µM] | UO-31 renal 40.7% [50 µM] | TK-10 renal 82.1% [50 µM] | ACHN renal 64.9% [50 µM] | CAKI-1 renal 44.6% [50 µM] | A498 renal 55.6% [50 µM] | CCRF-CEM leukemia 42.4% [50 µM] | MOLT-4 leukemia 42.2% [50 µM]

Cc1ccc(CNc2ccc3nc(CCC(C)C)[nH]c3c2)cc1
inactive: SK-MEL-2 melanoma 107% | EKVX NSCLC 96% | SN12C renal 85.9% | UO-31 renal 68.6% | TK-10 renal 113% | ACHN renal 99.3% | CAKI-1 renal 89.1% | A498 renal 97.1% | CCRF-CEM leukemia 93.7% | MOLT-4 leukemia 81.4%

O=C1Nc2c(C(=O)O)cccc2/C1=N/c1n[nH]c(=S)s1
inactive: SK-MEL-2 melanoma 98.8% | EKVX NSCLC 77.6% | SN12C renal 93.4% | UO-31 renal 69.9% | TK-10 renal 117% | ACHN renal 78% | CAKI-1 renal 52% | A498 renal 115% | CCRF-CEM leukemia 88.7% | MOLT-4 leukemia 90%

C=C1C(=O)O[C@H]2[C@H]1CC/C(COC(=O)c1ccc(C(=O)O)s1)=C\CC[C@@]1(C)O[C@@H]21
inactive: SK-MEL-2 melanoma 49.5% | EKVX NSCLC 34.2% | UO-31 renal 29% | TK-10 renal 13.1% | ACHN renal 17.4% | A498 renal 104%
active: SN12C renal -8.57% | CAKI-1 renal 8.39% | CCRF-CEM leukemia -28.7% | MOLT-4 leukemia -7%

O=S(=O)(NCCNc1nccc(-c2c(-c3ccc(F)c(O)c3)nc3sccn23)n1)c1ccc(F)cc1
inactive: SK-MEL-2 melanoma 12.3% | EKVX NSCLC 55.7% | SN12C renal 28.5% | TK-10 renal 83.5% | ACHN renal 19.7% | CAKI-1 renal 20.6% | A498 renal 70.9% | CCRF-CEM leukemia 12.7% | MOLT-4 leukemia 11.7%
active: UO-31 renal 3.56%

Cc1c(CC(=S)N2CCOCC2)nnn1-c1cccc(C(F)(F)F)c1
inactive: SK-MEL-2 melanoma 111% | EKVX NSCLC 104% | SN12C renal 103% | UO-31 renal 82.9% | TK-10 renal 104% | ACHN renal 106% | CAKI-1 renal 93.2% | A498 renal 102% | CCRF-CEM leukemia 103% | MOLT-4 leukemia 102%

O=C(Cc1ccc(NC(=O)c2cccc(Cl)c2)cc1)NCc1ccccc1
inactive: SK-MEL-2 melanoma 46.8% | EKVX NSCLC 72.8% | SN12C renal 58.1% | UO-31 renal 59.9% | TK-10 renal 64.3% | ACHN renal 65% | CAKI-1 renal 52% | A498 renal 42.2% | CCRF-CEM leukemia 22.7% | MOLT-4 leukemia 39.7%

CCN(CC)c1ccc(/C=N/NC(=O)Cc2ccc(Nc3ccnc(C(F)(F)F)c3)cc2)c(O)c1
active: CAKI-1 renal -20.8% | CCRF-CEM leukemia 9.9%
inactive: SK-MEL-2 melanoma 56.1% | EKVX NSCLC 10.5% | SN12C renal 40.3% | UO-31 renal 20.3% | TK-10 renal 35.4% | ACHN renal 19.4% | A498 renal 22% | MOLT-4 leukemia 10.4%

COc1ccc(-c2ccc(-c3ccc(C(=N)N)nc3)s2)cc1Cl
active: SN12C renal -81.7% | UO-31 renal -94.8% | ACHN renal -96.2% | CAKI-1 renal -90.2% | CCRF-CEM leukemia -49% | MOLT-4 leukemia -49.3%
inactive: SK-MEL-2 melanoma 102% | EKVX NSCLC 56.4% | TK-10 renal 94.5% | A498 renal 88.2%

Nc1nc(NC(=O)Nc2ccc(C(=O)O)cc2)nn1-c1ccc(S(N)(=O)=O)cc1
inactive: SK-MEL-2 melanoma 110% | EKVX NSCLC 105% | SN12C renal 89.5% | UO-31 renal 80.7% | TK-10 renal 106% | ACHN renal 99.6% | CAKI-1 renal 90.3% | A498 renal 90.6% | CCRF-CEM leukemia 99.4% | MOLT-4 leukemia 93.1%

Cc1ccc(/C=C/C(=O)c2ccc(-n3cc(CN4CCN(c5cc6c(cc5F)c(=O)c(C(=O)O)cn6C5CC5)CC4)nn3)cc2)cc1
inactive: SK-MEL-2 melanoma 95.5% | EKVX NSCLC 96% | SN12C renal 67.7% | UO-31 renal 61.8% | TK-10 renal 104% | ACHN renal 89.8% | CAKI-1 renal 69.8% | A498 renal 64.5% | CCRF-CEM leukemia 84.3% | MOLT-4 leukemia 86%
